Data on 17 molecules can be found in PubChem BioAssay (NCATS).

In experiment [1] the target is Calcium and integrin-binding protein 1 (Homo sapiens) (UniProt Q99828). Description: Primary qHTS for Identification of Calcium Integrin Binding Protein 1 (CIB1) Competitor (AID 1508620). Also: potency is read from the fitted curve at half-maximal effect.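 As to activity change, negative = inhibition: GST tagged CIB1 binding a fluorescein labelled alphaIIb integrin peptide tracer; top concentration of the series differs between compounds; % is scaled to controls: 0 for no effect and ±100 for the full control effect.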 In short, it runs like this:
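CIB1-GST (1 uM final) and compound incubated 15 min at room temperature before adding FITC-alphaIIb peptide tracer (100 nM final). Competition for binding read by fluorescence polarization (ex 480, em 540) after another 15 min at room temperature.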

Experiment [2] can be described thus: Primary qHTS for small molecule stabilizers of the endoplasmic reticulum resident proteome: Secreted ER Calcium Modulated Protein (SERCaMP) assay (AID 1508630). Also: % is scaled to controls: 0 for no effect and ±100 for the full control effect. In short, it runs like this: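 The SH-SY5Y reporter protocol was run at 3 concentrations up to 38.3 uM (primary) or 11 concentrations (follow-up): 16 h compound, 100 nM thapsigargin for 4 h, then extracellular luciferase luminescence.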

A short description of experiment [3]: A High-Content qHTS Against Drug Library for the Identification of Small Molecules that Inhibit DYT1 Early Onset Primary Dystonia-Associated Cell Pathology (AID 1645839; calls by dose curve). In short, it runs like this:
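High-content imaging quantified EGFP-TorsinA mislocalization in HEK293-derived cells inducibly expressing DYT1 mutant torsinA, after 48 h exposure to compound given together with tetracycline induction. Cell count served as a toxicity channel alongside %pathology.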

Experiment [4] has as its target Cytochrome P450 2D6 (Homo sapiens) (UniProt P10635). Description: Cytochrome P450 family 2 subfamily D member 6 (CYP2D6) small molecule antagonists: luciferase biochemical (cell-free) qHTS assay (AID 1645840; active = well fitted curve in the direction sought with a large enough effect in the repeat runs; an effect the other way counts as inactive or inconclusive; also: nearly all actives have a fitted effect of over 55% in size; also: potency is read from the fitted curve at half-maximal effect; as to activity change, negative = inhibition: % is scaled to controls: 0 for no effect and ±100 for the full control effect). In a few lines: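 P450-Glo CYP2D6 system: proluciferin substrate converted by enzyme to luciferin, read by luminescence proportional to activity. Enzyme-substrate mix with compound 10 min at room temperature, then NADPH regeneration 1 h before detection reagent.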

The target in experiment [5] is Cytochrome P450 2C9 (Homo sapiens) (UniProt P11712). Put plainly: Cytochrome P450 family 2 subfamily C member 9 (CYP2C9) small molecule antagonists: luciferase biochemical (cell-free) qHTS assay (AID 1645842; active = well fitted curve in the direction sought with a large enough effect in the repeat runs; an effect the other way counts as inactive or inconclusive; also: nearly all actives have a fitted effect of over 55% in size; also: potency is read from the fitted curve at half-maximal effect; as to activity change, negative = inhibition: % is scaled to controls: 0 for no effect and ±100 for the full control effect). In a few lines:
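P450-Glo CYP2C9 system: proluciferin substrate with enzyme in mix containing 0.4% BSA, 10 min at room temperature, then NADPH regeneration solution added and incubated 1 h at 37C. Detection reagent stopped reaction; luminescence read after 20 min as RLU.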

Experiment [6] in a line: Cytotoxicity counterscreen for inhibitors of SARS-CoV-2 cell entry (AID 1645845; calls by dose curve; also: nearly all actives have a fitted effect of over 50% in size). In a few lines:
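ATP-content luminescence (ATPLite 1step, 15 min RT) read after 48 h compound exposure of Expi293F cells stably expressing human ACE2; normalized to cells-only wells and media-only wells.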

Experiment [7] can be described thus: Primary qHTS to identify inhibitors of SARS-CoV-2 cell entry (AID 1645846; calls by dose curve; also: nearly all actives have a fitted effect of over 45% in size; also: potency is read from the fitted curve at half-maximal effect). The note with it: activity change, negative = inhibition: at 57.1 µM (top of the series) unless noted. In a few lines: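 HEK293 cells stably expressing human ACE2, pre-treated 1 h with compound, then infected with MLV particles pseudotyped with Wuhan-Hu-1 spike (C-terminal 19-aa truncation). Luciferase luminescence after 48 h at 37 °C, normalised to spike PP and bald PP.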

Experiment [8] is described as follows: Primary qHTS for inhibitors of nuclear receptor binding SET domain protein 2 (NSD2) in an isogenic RCH-ACV NSD2 p.E1099K mutant (9B) (AID 1645876). Also: nearly all actives have a fitted effect of over 70% in size. Also: potency is read from the fitted curve at half-maximal effect.
Experiment [9] in a line: Primary qHTS for inhibitors of nuclear receptor binding SET domain protein 2 (NSD2) in an RCH-ACV wild type WT cells (2C) (AID 1645877). Also: nearly all actives have a fitted effect of over 70% in size. Also: potency is read from the fitted curve at half-maximal effect.
The target in experiment [10] is N-terminal Xaa-Pro-Lys N-methyltransferase 1 (Homo sapiens) (UniProt Q9BV86). Put plainly: Confirmatory qHTS for Inhibitors of N-terminal methyltransferase 1 (NTMT1): MTaseGlo Assay (AID 1645874). Also: potency is read from the fitted curve at half-maximal effect; nearly all actives have a fitted effect of over 65% in size. In a few lines:
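SPKRIA peptide at 1 uM was methylated by 125 nM NTMT1 using 100 uM SAM over 30 min at room temperature, following a 15 min compound preincubation. Product SAH was detected luminescently.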

Experiment [11] concerns the target Cytochrome P450 3A4 (Homo sapiens) (UniProt P08684). Description: Cytochrome P450 family 3 subfamily A member 4 (CYP3A4) small molecule antagonists: luciferase qHTS assay (AID 1645841; active = well fitted curve in the direction sought with a large enough effect in the repeat runs; an effect the other way counts as inactive or inconclusive; also: potency is read from the fitted curve at half-maximal effect; nearly all actives have a fitted effect of over 45% in size). In short, it runs like this:
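Luminescent CYP3A4 activity readout: compounds plus enzyme-substrate mix 10 min at room temperature, reaction started with NADPH regenerating system for 1 h, stopped with detection reagent, read after 20 min. Ketoconazole served as control.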

Experiment [12] is described as follows: VSVG counterscreen qHTS to identify inhibitors of SARS-CoV-2 cell entry (AID 1645847; calls by dose curve; also: potency is read from the fitted curve at half-maximal effect; nearly all actives have a fitted effect of over 65% in size). In short, it runs like this: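 HEK293-ACE2 cells (Expi293F, human ACE2) pretreated 1 h with compound, then infected with MLV-based VSV-G pseudotyped particles for 48 h at 37 C; luciferase luminescence normalized to VSV-G PP and bald PP wells.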

Inconclusive results are not listed. Activity calls are given as the source filed them. Unless noted, calls follow the shape of the dose curve; as a rule, active = well fitted curve in the direction sought with a large enough effect; inconclusive = small, poorly fitted or top-dose-only effect, or another doubt; inactive = no such curve, though single readings can be large; an effect the other way counts as inactive or inconclusive.

Sequence of Cytochrome P450 2C9 (Homo sapiens) (P11712 whole entry, looked up): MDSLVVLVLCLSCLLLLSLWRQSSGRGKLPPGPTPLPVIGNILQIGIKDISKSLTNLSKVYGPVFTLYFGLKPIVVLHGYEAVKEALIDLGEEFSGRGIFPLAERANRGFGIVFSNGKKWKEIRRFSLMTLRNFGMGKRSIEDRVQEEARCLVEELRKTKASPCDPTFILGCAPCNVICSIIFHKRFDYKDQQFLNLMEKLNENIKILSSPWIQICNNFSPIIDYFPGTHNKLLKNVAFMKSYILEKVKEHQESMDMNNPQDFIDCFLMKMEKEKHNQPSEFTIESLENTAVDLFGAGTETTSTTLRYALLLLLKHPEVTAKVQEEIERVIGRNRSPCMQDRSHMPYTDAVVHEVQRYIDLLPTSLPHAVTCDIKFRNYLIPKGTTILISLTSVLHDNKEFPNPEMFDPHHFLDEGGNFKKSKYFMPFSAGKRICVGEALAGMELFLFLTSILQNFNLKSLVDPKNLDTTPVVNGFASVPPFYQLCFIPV
Sequence of Calcium and integrin-binding protein 1 (Homo sapiens) (Q99828 whole entry, looked up): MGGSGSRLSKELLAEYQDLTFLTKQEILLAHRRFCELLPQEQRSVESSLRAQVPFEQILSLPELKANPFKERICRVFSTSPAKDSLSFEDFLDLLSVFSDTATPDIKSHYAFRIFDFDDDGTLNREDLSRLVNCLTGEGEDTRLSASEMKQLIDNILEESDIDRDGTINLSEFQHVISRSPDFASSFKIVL
Sequence of Cytochrome P450 2D6 (Homo sapiens) (P10635 whole entry, looked up): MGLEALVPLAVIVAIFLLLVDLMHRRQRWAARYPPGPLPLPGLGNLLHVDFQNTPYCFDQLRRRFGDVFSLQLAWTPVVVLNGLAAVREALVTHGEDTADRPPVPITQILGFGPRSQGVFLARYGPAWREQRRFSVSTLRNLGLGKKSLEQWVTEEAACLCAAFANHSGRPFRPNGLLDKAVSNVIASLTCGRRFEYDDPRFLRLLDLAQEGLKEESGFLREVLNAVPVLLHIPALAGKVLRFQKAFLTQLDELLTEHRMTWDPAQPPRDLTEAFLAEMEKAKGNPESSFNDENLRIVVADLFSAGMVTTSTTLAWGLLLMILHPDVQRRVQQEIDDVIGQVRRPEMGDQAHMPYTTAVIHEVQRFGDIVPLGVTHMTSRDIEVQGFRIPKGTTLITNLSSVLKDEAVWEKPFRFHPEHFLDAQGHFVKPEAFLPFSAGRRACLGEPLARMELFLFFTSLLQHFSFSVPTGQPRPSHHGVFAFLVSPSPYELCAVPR
Sequence of N-terminal Xaa-Pro-Lys N-methyltransferase 1 (Homo sapiens) (Q9BV86 whole entry, looked up): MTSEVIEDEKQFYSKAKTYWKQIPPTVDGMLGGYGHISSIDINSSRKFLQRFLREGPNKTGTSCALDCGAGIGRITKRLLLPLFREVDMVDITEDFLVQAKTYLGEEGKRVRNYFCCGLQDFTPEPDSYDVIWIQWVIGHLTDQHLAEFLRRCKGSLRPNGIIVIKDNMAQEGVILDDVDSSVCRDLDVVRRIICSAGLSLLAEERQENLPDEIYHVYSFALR
Sequence of Cytochrome P450 3A4 (Homo sapiens) (P08684 whole entry, looked up): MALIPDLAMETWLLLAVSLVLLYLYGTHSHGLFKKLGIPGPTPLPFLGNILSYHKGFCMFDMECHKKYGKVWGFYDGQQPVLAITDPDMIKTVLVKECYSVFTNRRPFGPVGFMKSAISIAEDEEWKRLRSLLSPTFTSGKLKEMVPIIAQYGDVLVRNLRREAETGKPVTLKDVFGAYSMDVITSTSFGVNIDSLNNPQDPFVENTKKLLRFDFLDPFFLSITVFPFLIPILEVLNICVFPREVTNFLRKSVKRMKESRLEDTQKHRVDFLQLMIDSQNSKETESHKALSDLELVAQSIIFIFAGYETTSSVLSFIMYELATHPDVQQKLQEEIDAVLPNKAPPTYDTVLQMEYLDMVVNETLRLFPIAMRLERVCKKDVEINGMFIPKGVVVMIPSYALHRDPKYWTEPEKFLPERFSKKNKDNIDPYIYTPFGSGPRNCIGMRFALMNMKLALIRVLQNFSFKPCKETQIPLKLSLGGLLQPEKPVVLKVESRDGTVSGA

Turning to `CCOP(=S)(OCC)O/N=C(\C#N)c1ccccc1`, the Potency result in experiment [1] was “inactive”. For the same molecule, the outcome in experiment [2] and in experiment [3] was inactive. For the same molecule, the Potency in experiment [4] was 13.8 µM (active); in experiment [5], 2.19 µM (active).

As to `COP(=O)(OC)C(O)C(Cl)(Cl)Cl` (stereo not given), the Potency entry in experiment [1], in experiment [6] and in [8] was “inactive” each time. Besides, the outcome in experiment [2] and in experiment [3] was inactive. Besides, the activity change, negative = inhibition in experiment [7] was -13.6%.

`CCC(OC(C)=O)C(CC(C)NC)(c1ccccc1)c1ccccc1` (stereo not given): in experiment [1], the Potency entry is “inactive”. In experiment [2], the result was inactive. Moreover, the Potency in experiment [4] is 18 µM (active); in experiment [8] it was 24.6 µM (active); in experiment [9] it was 19.5 µM (active).

On to `CN1CCC(N(Cc2ccccc2)c2ccccc2)CC1`, for which the Potency result in experiment [1] and in experiment [5] was “inactive” in each case. Moreover, in [3], the molecule was called inactive. The Potency in [4] was 0.11 µM (active).

`O=C(O)CCCCCCNC1c2ccccc2CCc2ccccc21`: the Potency entry in [1], in [5], in experiment [8] and in experiment [9] was “inactive” in each case. The outcome in [2] and in experiment [3] was inactive.

Consider `Sc1ccccc1Cl`, for which the Potency entry in experiment [1], in [4] and in experiment [5] was “inactive” in each case. Further, in [3], the call was inactive.

With `CC1N=C(N)OC1c1ccccc1` (stereo not given), the Potency entry in experiment [1] and in experiment [5] was “inactive” each time. In addition, the molecule was classed as inactive in [3]. Also, in [4], the Potency is 4.92 µM (active).

As for `COc1ccc2c3c1O[C@H]1[C@@H](O)C=C[C@H]4[C@@H](C2)N(C)CC[C@@]341`, the Potency result in experiment [1] and in experiment [5] was “inactive” throughout. The outcome in experiment [2] was inactive. In addition, the Potency in experiment [8] was 6.72 µM (active).

For `Cc1nnc2n1-c1sc(CCc3ccc(CC(C)C)cc3)cc1C(c1ccccc1Cl)=NC2C` (stereo not given), the Potency entry in experiment [1] is “inactive”. In addition, in experiment [2], the result was inactive. Besides, the Potency in experiment [4] is 27.5 µM (active); in experiment [5], 15.5 µM (active); in experiment [7] it was 22.4 µM (active); in experiment [8] it was 7.5 µM (active); in experiment [9], 8.41 µM (active).

`CN1C(=O)CN=C(c2ccccc2)c2cc(Cl)ccc21`: the Potency entry in experiment [1] and in [8] was “inactive” in each case. The outcome in [2] and in experiment [3] was inactive.

`CC[C@]1(O)CC[C@H]2[C@@H]3CCC4=CCCC[C@@H]4[C@H]3CC[C@@]21C`: the Potency in experiment [1] is 31.6 µM (active); in [4], 17.4 µM (active); in [10] it was 14.1 µM (active); in [8], 9.44 µM (active); in [9], 7.5 µM (active). In addition, the result in [2] was inactive. For the same molecule, the Potency result in experiment [5] and in experiment [6] was “inactive” each time.

Consider `CC(C)NCC(O)c1ccc(N)c(C#N)c1` (stereo not given), for which the Potency result in experiment [1] and in experiment [8] was “inactive” in each case. For the same molecule, the result in experiment [2] and in experiment [3] was inactive.

Take `COP(=S)(OC)Oc1ccc(Sc2ccc(OP(=S)(OC)OC)cc2)cc1`: the Potency entry in [1] and in experiment [4] was “inactive” throughout. Moreover, the outcome in [3] was inactive. The results for the Potency in experiment [11] and in experiment [5] were 7.76 µM (active) and 15.5 µM (active), respectively.

As to `CC1COC2(c3ccccc3Cl)c3cc(Cl)ccc3NC(=O)CN12` (stereo not given), the Potency result in experiment [1], in [6] and in [7] was “inactive” in each case. In experiment [2], the outcome was inactive. The Potency was 11 µM (active) in experiment [4] and 24.5 µM (active) in [5].

Turning to `C=CCOC(Cn1ccnc1)c1ccc(Cl)cc1Cl` (stereo not given), the Potency result in experiment [1] and in experiment [6] was “inactive” in each case. In addition, in experiment [2], the outcome was inactive. Besides, the Potency in [4] is 2.88 µM (active); in experiment [5] it was 0.683 µM (active); in experiment [8], 23.7 µM (active).

Consider `C#C[C@]1(O)C=C[C@H]2[C@@H]3CCC4=CC(=O)CC[C@@H]4[C@H]3CC[C@@]21CC`, for which the Potency entry in experiment [1] and in [6] was “inactive” throughout. In addition, the outcome in experiment [2] and in experiment [3] was inactive. Further, the Potency in experiment [5] is 2.75 µM (active). Also, the activity change, negative = inhibition in experiment [7] was -10.9%.

Consider `C=CC[C@]1(O)CC[C@H]2[C@@H]3CCC4=CC(=O)CCC4=C3C=C[C@@]21C`, for which the Potency entry in experiment [1] and in [6] was “inactive” throughout. Moreover, the result in [2] and in experiment [3] was inactive. Besides, the Potency in experiment [5] is 11 µM (active); in experiment [12], 17.1 µM (active).
